# Measured values taken from PubChem BioAssay (Tox21).
# Results filed as inconclusive are left out. Where a call stands in place of a potency, no number is given. Values without a mark were called inactive. Activity calls are given as the source filed them. Calls come from the whole dose curve; as a rule, active = well fitted cell-killing curve with a large enough effect in the repeat runs; inconclusive = weak or mixed curves, or effect the other way; inactive = flat fitted curve, though single readings scatter.
# Experiment: qHTS assay to identify small molecule agonists of the androgen receptor (AR) signaling pathway in the presence of an antagonist - cell viability counter screen (AID 1259379); note: nearly all actives have a fitted effect of over 25% in size
# Details: MDA-kb2 viability, CellTiter-Fluor, 16 h; series mostly up to 92.4 µM
# Text: National Center for Advancing Translational Sciences [NCATS]
# NIH Chemical Genomics Center [NCGC]
# U.S. Environmental Protection Agency [EPA]
# National Institutes of Environmental Health Sciences [NIEHS]
# National Toxicology Program [NTP]
# U.S. Food and Drug Administration [FDA]
# Androgen receptor (AR) is an important member of nuclear receptor family. Its signaling plays a critical role in AR-dependent prostate cancer and other androgen related diseases. Considerable attention has been given in the past decades to develop methods to study and screen for the environmental chemicals that have the potential to interfere with metabolic homeostasis, reproduction, developmental and behavioral functions. Therefore AR binding assay for screening against androgen agonists and antagonists can be used to identify potential endocrine disruptors.
# MDA-kb2 cells (from ATCC, deposited by Wilson et al.) are human breast carcinoma cells that were stably transfected with a luciferase reporter gene under control of the MMTV promoter that contains response elements for both androgen receptor (AR) and glucocorticoid receptor (GR). This particular screening for measuring luciferase reporter gene activity using MDA-kb2 cells against Tox21 10K library compounds is a confirmation study on agonist mode screening in the presence of AR-antagonist compound (Nilutamide) at 3.0uM final concentration. The cytotoxicity of the compounds was tested in parallel by measuring the cell viability using CellTiter-Fluor assay system (Promega, Madison, WI) in the same wells.
# Tox21 Assay Protocol Summary:
# MDA-kb2 cells (cells cultured without CO2) were dispensed at 3,000 cells/well in 4uL of culture medium into white wall/solid-bottom 1536-well plates (Corning Life Sciences, Corning, NY) using a Multidrop Combi (Thermo Fisher Scientific Inc., Waltham, MA) dispenser. The assay plates were incubated at 37C and 0% CO2 for 5hr. One uL of 3.0uM (final concentration) Nilutamide or assay buffer was added using two separate tips of Flying Reagent Dispenser (FRD, Aurora Discovery, San Diego, CA). Then 23nL of compounds dissolved in DMSO at 15 concentrations and positive controls were transferred to the assay plates using a Pintool station (Wako, San Diego, CA). The assay plates were incubated at 37C and 0% CO2 for 16 hr. After 15hr incubation at 37C, 1uL/well CellTiter-Fluor reagent (Promega Corporation) was added to each well of the assay plates using FRD. After 1hr incubation at 37C and 0% CO2, the fluorescence signal was measured using a ViewLux plate reader (PerkinElmer, Shelton, CT).
Compound,Potency,"activity change, negative = cytotoxicity"
CC(=O)c1ccccc1,inactive,
CCN(CC)CCCC(C)Nc1ccnc2cc(Cl)ccc12 (stereo not given),,-10.8% [at 8.39 µM]
Cc1ccc2oc(=O)ccc2c1,inactive,
Cc1cccc(O)c1,inactive,
CCCCCCCCC/C=C/CC1CC(=O)OC1=O (stereo not given),inactive,
CC(c1cc2ccccc2s1)N(O)C(N)=O (stereo not given),inactive,
CCCCCCCCCCCCCCO,inactive,
c1ccc2scnc2c1,inactive,
CCCCCCCC(=O)OC,inactive,
O=C1CCC(N2C(=O)c3ccccc3C2=O)C(=O)N1 (stereo not given),inactive,
CCCSc1ccc2nc(NC(=O)OC)[nH]c2c1,inactive,
CCCCCCCCCC,inactive,
CCc1cccc(C)c1N,inactive,
OCCOCCOCCO,inactive,
O=C(O)CCCCCCCCCCC(=O)O,inactive,
CC(=O)CC(=O)Nc1ccccc1,inactive,
Cc1cc(C)c(C)cc1C,inactive,
CCCCC(CC)COC(=O)CCCCC(=O)OCC(CC)CCCC (stereo not given),inactive,
C/C=C1/CC2C=CC1C2 (stereo not given),inactive,
O=C(O)c1cc(C(=O)O)cc(S(=O)(=O)O)c1,inactive,

Compound,Potency,"activity change, negative = cytotoxicity"
C=C(C)C(=O)Nc1ccc(Cl)c(Cl)c1,inactive,
Nc1ccccc1[N+](=O)[O-],inactive,
CCC(O)OCCCOC (stereo not given),inactive,
CCN(CC)c1ccc(C(=O)c2ccccc2C(=O)O)c(O)c1,inactive,
C=C(C)C(=O)OCCOCCOCCOC(=O)C(=C)C,inactive,
COc1ccc(NC(C)=O)cc1N,inactive,
CCCCCCCCCCCCS,inactive,
CC1=C(C)S(=O)(=O)CCS1(=O)=O,inactive,
Oc1cccc2ccccc12,inactive,
CN(C)CCCN,inactive,
CC1CCC2CC1C2(C)C (stereo not given),inactive,
ON=C1CCCCC1,inactive,
O=S(=O)(O)c1ccc2ccccc2c1,inactive,
C#CCN(C)Cc1ccccc1,inactive,
CC1=CCC2CC1C2(C)C (stereo not given),inactive,
CCc1ccc(CCOc2ccc(CC3SC(=O)NC3=O)cc2)nc1 (stereo not given),inactive,
Cc1cnc(C(=O)NCCc2ccc(S(=O)(=O)NC(=O)NC3CCCCC3)cc2)cn1,inactive,
COS(C)(=O)=O,inactive,
O=C(O)CC(C(=O)O)C(CC(=O)O)C(=O)O (stereo not given),inactive,
C[C@H]1C[C@@H]2[C@H]([C@@H](O)C[C@@]3(C)[C@H]2CC[C@]3(O)C(=O)CO)[C@@]2(C)C=CC(=O)C=C12,inactive,
